Laboratory results from PubChem BioAssay (NCI).
Values joined by “and” are separate entries in the source; they are usually repeats but may differ in a detail not shown here. Equal values may be shown once. This is part of a sample that, as a whole, favours compounds with a hit. Of some 79,000 tested, about 15% had one in any assay. The source holds several records for some structures; these can differ, active in one and inactive in another. Active and inactive are the calls of the source. Rule as the data show it: active = growth inhibition above about 70%; inactive = the rest.

Experiments:
[1] = NCI Yeast Anticancer Drug Screen. Data for the rad52 strain (AID 147);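 also: 0% = growth of vehicle-treated control cultures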; conditions: S. cerevisiae rad52 mutant growth inhibition, stronger effect = higher value
In short: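 Growth of repair-deficient yeast cells was compared between compound-treated and vehicle-treated cultures to give percent inhibition.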

[2] = NCI Yeast Anticancer Drug Screen. Data for the wt1 strain (AID 149);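 also: 0% = growth of vehicle-treated wt1 cultures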; conditions: S. cerevisiae wt1 strain (SPY 50644) growth inhibition, stronger effect = higher value
In short: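 Yeast wt1 strain exposed to compounds; growth inhibition measured relative to vehicle-treated controls.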

[3] = NCI Yeast Anticancer Drug Screen. Data for the rad50EPP+ strain (AID 151);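 also: 0% = growth of vehicle-treated control cultures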; conditions: S. cerevisiae rad50 mutant strain, stronger effect = higher value
In short: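 Measured: growth inhibition of rad50EPP+ yeast. Reference: vehicle-treated controls. Screen uses strains with defined genetic alterations in DNA damage repair or cell cycle control.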

[4] = NCI Yeast Anticancer Drug Screen. Data for the mgt1 strain (AID 153); conditions: S. cerevisiae mgt1 mutant growth inhibition, stronger effect = higher value
In short: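 Compounds were applied to mgt1 mutant yeast, and growth was then compared against vehicle-treated control cultures to give percent inhibition.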

[5] = NCI Yeast Anticancer Drug Screen. Data for the rad50 strain (AID 155);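 also: 0% = growth of vehicle-only cultures of the same strain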; conditions: S. cerevisiae rad50 strain growth inhibition, stronger effect = higher value
In short: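 Yeast carrying a defined DNA repair defect were exposed to test compounds, and growth was compared with vehicle-treated controls to give percent inhibition.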

[6] = NCI Yeast Anticancer Drug Screen. Data for the mec2-1 strain (AID 157); conditions: S. cerevisiae mec2-1 strain, stronger effect = higher value
In short: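 Compounds were applied to mec2-1 yeast cells. Their growth was then compared with that of vehicle-treated cultures to give growth inhibition.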

[7] = NCI Yeast Anticancer Drug Screen. Data for the rad14 strain (AID 159);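 also: 0% = growth of vehicle-treated control cultures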; conditions: S. cerevisiae rad14 strain growth inhibition, stronger effect = higher value
In short: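 Yeast cells carrying a defined DNA-repair defect were exposed to compounds, and growth inhibition was calculated relative to vehicle-treated control cultures.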

[8] = NCI Yeast Anticancer Drug Screen. Data for the sgs1 mgt1 strain (AID 161);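 also: 0% = growth of cultures given vehicle only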; conditions: S. cerevisiae sgs1 mgt1 strain, stronger effect = higher value
In short: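 Percent growth inhibition was derived by comparing compound-exposed mutant yeast with vehicle-exposed cultures. The strain carries alterations in DNA damage repair.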

[9] = NCI Yeast Anticancer Drug Screen. Data for the cln2 rad14 strain (AID 165);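 also: 0% = growth equal to vehicle treated cultures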; conditions: S. cerevisiae cln2 rad14 strain, stronger effect = higher value
In short: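 Strain: cln2 rad14 yeast, altered in cell cycle control and DNA damage repair. Read-out: growth inhibition vs vehicle.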

[10] = NCI Yeast Anticancer Drug Screen. Data for the bub3 strain (AID 167); conditions: S. cerevisiae bub3 mutant strain, stronger effect = higher value
In short: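 Compounds were applied to a genetically altered yeast strain carrying a cell-cycle control defect. Growth inhibition was scored against vehicle-treated controls.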

[11] = NCI Yeast Anticancer Drug Screen. Data for the wt2 strain (AID 169);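 also: 0% = growth of vehicle-treated yeast cultures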; conditions: S. cerevisiae wt2 strain growth inhibition, stronger effect = higher value
In short: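 Growth of compound-treated yeast is measured and expressed as inhibition relative to vehicle-only controls.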

[12] = NCI Yeast Anticancer Drug Screen. Data for the mlh1 strain (AID 171);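 also: 0% = growth of vehicle-treated control cultures of the same strain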; conditions: S. cerevisiae mlh1 strain growth inhibition, stronger effect = higher value
In short: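 Test agents were incubated with yeast bearing a defined DNA damage repair or cell cycle control alteration; values are growth inhibition normalised to vehicle-treated cultures.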

[13] = NCI Yeast Anticancer Drug Screen. Data for the sgs1 strain (AID 173);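 also: 0% = growth of vehicle-only control cultures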; conditions: S. cerevisiae sgs1 mutant, stronger effect = higher value
In short: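 Strain with an altered DNA repair or cell cycle pathway exposed to compound. Growth then measured. Value = inhibition versus vehicle control.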

[14] = NCI Yeast Anticancer Drug Screen. Data for the mlh1 rad18 strain (AID 175); conditions: S. cerevisiae mlh1 rad18 strain growth inhibition, stronger effect = higher value
In short: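 A repair-deficient yeast strain is exposed to test compound, and growth is scored relative to vehicle-treated controls.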

[15] = NCI Yeast Anticancer Drug Screen. Data for the rad18 strain (AID 177); conditions: S. cerevisiae rad18 mutant growth inhibition, stronger effect = higher value
In short: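 DNA-repair-defective yeast; compound treatment; growth inhibition scored against vehicle.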

[16] = NCI Yeast Anticancer Drug Screen. Data for the CLN2oe strain (AID 163);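 also: 0% = growth of vehicle-only control cultures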; conditions: S. cerevisiae CLN2oe strain, stronger effect = higher value
In short: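 Cells of an engineered yeast line with disturbed cell-cycle regulation are treated with compound. Inhibition of growth is then calculated relative to the vehicle-treated reference.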

[17] = at 5.0 µM (retest, dose inferred, filed as 0.5)
[18] = at 50.0 µM (retest, dose inferred, filed as 5.0)

Measured: growth inhibition

Oc1ccc2ccccc2c1CCc1c(O)ccc2ccccc12
active: [1]; at 33.0 µM 94% | [1]; at 100.0 µM 85% | [2]; at 100.0 µM 88% | [3]; at 3.7 µM 70% | [3]; at 11.0 µM 85% | [3]; at 33.0 µM 86% | [3]; at 100.0 µM 83% | [4]; at 33.0 µM 95% | [4]; at 100.0 µM 87% | [5]; at 33.0 µM 93% | [5]; [18] 94% | [5]; at 50.0 µM 95.1% | [5]; at 100.0 µM 86% | [6]; at 11.0 µM 95% | [6]; at 33.0 µM 96% | [6]; [18] 95% | [6]; at 50.0 µM 96.5% | [6]; at 100.0 µM 90% | [7]; at 33.0 µM 89% | [7]; at 100.0 µM 85% | [8]; [18] 94% | [8]; at 50.0 µM 95% | [9]; [18] 92% | [9]; at 50.0 µM 88.2% | [10]; at 11.0 µM 98% | [10]; at 33.0 µM 93% | [10]; [18] 94% | [10]; at 50.0 µM 94.9% | [10]; at 100.0 µM 86% | [11]; at 100.0 µM 87% | [12]; at 11.0 µM 79% | [12]; at 33.0 µM 94% | [12]; at 100.0 µM 90% | [13]; at 33.0 µM 92% | [13]; at 100.0 µM 88% | [14]; [18] 92% | [14]; at 50.0 µM 95.2% | [15]; at 33.0 µM 91% | [15]; at 100.0 µM 85%
inactive: [1]; at 1.2 µM 3% | [1]; at 3.7 µM 14% | [1]; at 11.0 µM 54% | [2]; at 1.2 µM 5% | [2]; at 3.7 µM 17% | [2]; at 11.0 µM 19% | [2]; at 33.0 µM 52% | [3]; at 1.2 µM 28% | [4]; at 1.2 µM 2% | [4]; at 3.7 µM 6% | [4]; at 11.0 µM 60% | [5]; at 1.2 µM 5% | [5]; at 3.7 µM 13% | [5]; [17] 15% | [5]; at 11.0 µM 68% | [6]; at 1.2 µM 7% | [6]; at 3.7 µM 15% | [6]; [17] -6% | [7]; at 1.2 µM 3% | [7]; at 3.7 µM 8% | [7]; at 11.0 µM 28% | [8]; [17] 41% | [9]; [17] 6% | [10]; at 1.2 µM -1% | [10]; at 3.7 µM 2% | [10]; [17] 45% | [11]; at 1.2 µM 7% | [11]; at 3.7 µM 16% | [11]; at 11.0 µM 38% | [11]; at 33.0 µM 66% | [12]; at 1.2 µM 5% | [12]; at 3.7 µM 8% | [13]; at 1.2 µM 7% | [13]; at 3.7 µM 19% | [13]; at 11.0 µM 51% | [14]; [17] 55% | [15]; at 1.2 µM 5% | [15]; at 3.7 µM 15% | [15]; at 11.0 µM 46%

c1ccc(-c2cnc3ccccc3c2)cc1
70.1% (active) and 62.7% (inactive): [5]; at 50.0 µM
inactive: [1]; at 1.2 µM 0% | [1]; at 3.7 µM 3% | [1]; at 11.0 µM 0% | [1]; at 33.0 µM 28% | [2]; at 1.2 µM -7% | [2]; at 3.7 µM -8% | [2]; at 11.0 µM -12% | [2]; at 33.0 µM -12% | [3]; at 1.2 µM 7% | [3]; at 3.7 µM 14% | [3]; at 11.0 µM 37% | [4]; at 1.2 µM -5% | [4]; at 3.7 µM -7% | [4]; at 11.0 µM -6% | [4]; at 33.0 µM -6% | [5]; at 1.2 µM -5% | [5]; at 3.7 µM -3% | [5]; [17] -151% and -148% | [5]; at 11.0 µM 14% | [5]; at 33.0 µM 47% | [5]; [18] 37% and 47% | [6]; at 1.2 µM 3% | [6]; at 3.7 µM -3% | [6]; [17] -52% | [6]; at 11.0 µM -12% | [6]; at 33.0 µM -3% | [6]; [18] 31% and 18% | [6]; at 50.0 µM 56.7% and 56.4% | [8]; [17] -68% and -66% | [8]; [18] 36% and 47% | [8]; at 50.0 µM 62% and 49.7% | [16]; at 1.2 µM -6% | [16]; at 3.7 µM -7% | [16]; at 11.0 µM -1% | [16]; at 33.0 µM 6% | [9]; [17] -68% and -62% | [9]; [18] -49% and -39% | [9]; at 50.0 µM -14.5% and -17.3% | [10]; at 1.2 µM -6% | [10]; at 3.7 µM 0% | [10]; [17] -51% and -54% | [10]; at 11.0 µM 10% | [10]; at 33.0 µM 30% | [10]; [18] 18% and 54% | [10]; at 50.0 µM 46.5% and 63.5% | [11]; at 1.2 µM -4% | [11]; at 3.7 µM -3% | [11]; at 11.0 µM -5% | [11]; at 33.0 µM -6% | [12]; at 1.2 µM 2% | [12]; at 3.7 µM -9% | [12]; at 11.0 µM -7% | [12]; at 33.0 µM -9% | [13]; at 1.2 µM -3% | [13]; at 3.7 µM -5% | [13]; at 11.0 µM -11% | [13]; at 33.0 µM 12% | [14]; [17] -127% and -135% | [14]; [18] -30% and -44% | [14]; at 50.0 µM 55.5% and 45%
active: [1]; at 100.0 µM 99% | [2]; at 100.0 µM 98% | [3]; at 33.0 µM 70% | [3]; at 100.0 µM 98% | [4]; at 100.0 µM 96% | [5]; at 100.0 µM 99% | [6]; at 100.0 µM 99% | [16]; at 100.0 µM 97% | [10]; at 100.0 µM 99% | [11]; at 100.0 µM 98% | [12]; at 100.0 µM 99% | [13]; at 100.0 µM 99%

CC[n+]1oc(C(=O)c2ccc(Cl)cc2)c(-c2ccccc2)c1-c1ccccc1.[Cl][Fe]([Cl])([Cl])[Cl]
active: [1]; at 100.0 µM 75% | [3]; at 11.0 µM 75% | [3]; at 33.0 µM 93% | [3]; at 100.0 µM 99% | [5]; [18] 72% | [5]; at 50.0 µM 82% | [5]; at 100.0 µM 77% | [6]; at 50.0 µM 80% | [8]; [18] 79% | [8]; at 50.0 µM 89.3% | [10]; [18] 70%
inactive: [1]; at 1.2 µM 4% | [1]; at 3.7 µM 15% | [1]; at 11.0 µM 32% | [1]; at 33.0 µM 57% | [2]; at 1.2 µM 1% | [2]; at 3.7 µM -1% | [2]; at 11.0 µM 4% | [2]; at 33.0 µM 20% | [2]; at 100.0 µM 54% | [3]; at 1.2 µM 16% | [3]; at 3.7 µM 37% | [4]; at 1.2 µM -2% | [4]; at 3.7 µM -3% | [4]; at 11.0 µM -3% | [4]; at 33.0 µM -1% | [4]; at 100.0 µM 48% | [5]; at 1.2 µM 5% | [5]; at 3.7 µM 8% | [5]; [17] 36% | [5]; at 11.0 µM 41% | [5]; at 33.0 µM 62% | [6]; at 1.2 µM 3% | [6]; at 3.7 µM 1% | [6]; [17] 22% | [6]; at 11.0 µM 11% | [6]; at 33.0 µM 26% | [6]; [18] 57% | [6]; at 100.0 µM 69% | [8]; [17] 34% | [16]; at 1.2 µM 0% | [16]; at 3.7 µM 2% | [16]; at 11.0 µM 7% | [16]; at 33.0 µM 23% | [16]; at 100.0 µM 56% | [9]; [17] 17% | [9]; [18] 57% | [9]; at 50.0 µM 68.2% | [10]; at 1.2 µM -5% | [10]; at 3.7 µM -1% | [10]; [17] 13% | [10]; at 11.0 µM 8% | [10]; at 33.0 µM 25% | [10]; at 50.0 µM 67.5% | [10]; at 100.0 µM 65% | [11]; at 1.2 µM 0% | [11]; at 3.7 µM -2% | [11]; at 11.0 µM -3% | [11]; at 33.0 µM 13% | [11]; at 100.0 µM 59%
